Assay [1] is described as follows: AP1 Signaling Pathway (AID 357).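 Also: ME-180 reporter cells stimulated with EGF at its EC50 level; % is scaled to controls: 0 for no effect and ±100 for the full control effect.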 The following applies: ME-180 AP-1-bla reporter, EGF-induced, beta-lactamase ratio, 5 h; at 17.2 µM (top of the series) unless noted. Summed up:
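AP-1-bla ME-180 cells, Opti-MEM + 0.5% dialyzed FBS, plated overnight 37 °C. Cpd titration + EC50 EGF, 5 h 37 °C. CCF4 2.5 h RT; ex 405, em 460/530 ratio → %activity, AC50.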

Assay [2] can be described thus: NFAT Signaling Pathway (AID 444).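 Also: carbachol stimulus at about its EC50 of 1 µM final; % is scaled to controls: 0 for no effect and ±100 for the full control effect.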 The following applies: Jurkat NFAT-bla M1, carbachol, beta-lactamase ratio, 5 h; at 17.2 µM (top of the series) unless noted. In a few lines:
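Read-out: CCF4 FRET ratio (460 nm/530 nm) after 1 h RT dye loading, used for %activity and AC50 from titration series. Cells: Jurkat NFAT-β-lactamase/M1 line, treated with compound plus 1 uM carbachol for 5 h, 37 °C.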

Assay [3] is described as follows: Stat Signaling Pathway (AID 446).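 Also: ME-180 cervical cancer cells given 40 pM IL-6 alongside compound; SIE-controlled beta-lactamase reporter measured as 460/530 nm FRET emission ratio; % is scaled to controls: 0 for no effect and ±100 for the full control effect.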 The following applies: ME-180 SIE beta-lactamase reporter, IL-6 stimulated, 5 h; at 17.2 µM (top of the series) unless noted. In a few lines: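 ME-180 SIE-bla cells; overnight plating; cpd + IL-6 40 pM, 5 h, 37 C; LiveBLAzer 2.5 h RT; 460/530 nm emission ratio. Normalized to 300 pM IL-6 and 125 nM JAK inhibitor controls.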
The target of assay [4] is Glucocorticoid receptor (Homo sapiens) (UniProt P04150). The assay is described as follows: GR-GFP Redistribution (AID 450;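 active = compounds whose dose series gives a full or clear partial fitted curve of increased nuclear translocation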; also: potency is read from the fitted curve at half-maximal effect).
Sequence of Glucocorticoid receptor (Homo sapiens) (P04150 whole entry, looked up): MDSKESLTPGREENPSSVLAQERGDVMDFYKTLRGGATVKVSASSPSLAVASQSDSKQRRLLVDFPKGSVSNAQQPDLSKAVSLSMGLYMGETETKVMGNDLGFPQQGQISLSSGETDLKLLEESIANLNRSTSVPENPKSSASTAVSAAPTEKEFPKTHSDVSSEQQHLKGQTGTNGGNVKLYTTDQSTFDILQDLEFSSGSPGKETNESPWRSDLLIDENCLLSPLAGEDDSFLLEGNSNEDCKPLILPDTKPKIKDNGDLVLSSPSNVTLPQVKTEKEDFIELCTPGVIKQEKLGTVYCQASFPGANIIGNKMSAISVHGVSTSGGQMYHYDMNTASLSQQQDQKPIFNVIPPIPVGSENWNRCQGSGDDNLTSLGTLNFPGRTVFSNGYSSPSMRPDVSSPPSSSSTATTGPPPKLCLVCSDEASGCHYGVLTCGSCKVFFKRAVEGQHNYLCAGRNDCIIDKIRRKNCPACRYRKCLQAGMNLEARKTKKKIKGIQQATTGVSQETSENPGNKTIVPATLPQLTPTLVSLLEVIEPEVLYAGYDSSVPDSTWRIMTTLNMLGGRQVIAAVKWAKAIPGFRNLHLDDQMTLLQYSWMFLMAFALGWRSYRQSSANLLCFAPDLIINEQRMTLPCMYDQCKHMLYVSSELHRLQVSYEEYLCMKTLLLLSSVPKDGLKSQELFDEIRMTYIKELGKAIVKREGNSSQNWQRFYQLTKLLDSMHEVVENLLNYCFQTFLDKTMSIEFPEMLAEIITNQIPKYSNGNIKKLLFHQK
For assay [5] the target is unchanged. Description: GR-EFC Redistribution (AID 451; calls by dose curve; also: potency is read from the fitted curve at half-maximal effect). As to conditions: CHO-K1 GR-EFC translocation, beta-gal luminescence, 2 h. Summed up:
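Translocation of GR-ED fusion to nuclear EA restores b-gal, read by luminescence after 1 h room-temperature detection. Engineered CHO-K1 biosensor cells, 1,000/well, exposed 2 h at 37 C to titrations up to 46 uM final.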

Assay [6] concerns the target Mitogen-activated protein kinase 10 (Mus musculus) (UniProt Q61831). The assay is described as follows: JNK3 AlphaScreen Assay (AID 530).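 Also: kinase came from lysate of stimulated human HepG2 cells; signal reports phosphorylation of biotinylated GST-cJun 1-79 at Ser73 with 10 µM ATP; % is scaled to controls: 0 for no effect and ±100 for the full control effect.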 Summed up:
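Room-temperature AlphaScreen kinase assay; pre-activated HepG2 lysate as JNK3 source, biotin-GST-cJun(1-79) substrate, 10 uM ATP, compound 15 min preincubation.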

Assay [7] concerns the target 3',5'-cyclic-AMP phosphodiesterase 4B (Homo sapiens) (UniProt Q07343). The assay is described as follows: qHTS Assay for Inhibitors of PDE-IV (AID 607; active = well fitted activation curve with a large enough effect in the main read-out, with a control signal flat, not every such curve was filed as active; also: % of control where 0% means no effect). Summed up: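 ACTOne HEK293 cells carry a modified cAMP-gated CNG channel and express endogenous PDE4; plated 1000 cells/well, compounds up to 22.9 uM final. Membrane-potential dye fluorescence (ex 535/em 590) was read; parental cells received 10 uM forskolin + 100 uM RO 20-1724.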
A general note: qHTS replaces the single test concentration by a dilution series.

Assay [8] addresses Guanine nucleotide-binding protein G(i) subunit alpha-1 (Homo sapiens) (UniProt P63096). The assay is described as follows: qHTS Assay for Inhibitors of RGS12 GoLoco Motif Activity (Green Fluorophore) (AID 879; active = well fitted curve in the direction sought with a large enough effect; an effect the other way counts as inactive or inconclusive;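 also: 0% = labeled peptide with Gαi1 and full inhibition = labeled peptide alone without protein; negative values mean loss of peptide binding seen as reduced polarization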). In a few lines: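 Fluorescence polarization assay: 50 nM Gαi1 with 10 nM FITC-labeled RGS12 GoLoco peptide in 10 mM Tris pH 7.5, 150 mM NaCl, 0.1 mM GDP, 0.05% NP40, 10 min at room temperature with compound.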

The nature of assay [9]: qHTS Assay for Identification of Small Molecule Agonists for Thrombopoietin (TPO) Signaling Pathway (AID 917; active = well fitted curve in the direction sought with a large enough effect; an effect the other way counts as inactive or inconclusive; also: potency is read from the fitted curve at half-maximal effect). In a few lines: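 Luminescence from a Glycoprotein IIb promoter–driven luciferase reporter served as read-out in murine Ba/F3 cells carrying the human TPO receptor. Cells, deprived of IL-3 overnight, received compounds with 26 pM TPO and were incubated 24 hrs at 37 C.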

Assay [10] concerns the target Muscarinic acetylcholine receptor M1 (Rattus norvegicus) (UniProt P08482). Description: qHTS Assay for Antagonists of Acetylcholine Muscarinic M1 Receptor: Kinetic Measurement of Intracellular Calcium Response (AID 943; active = well fitted curve in the direction sought with a large enough effect; an effect the other way counts as inactive or inconclusive;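 also: Fluo-4 calcium signal as peak divided by basal fluorescence over 4 min; nearly all actives have a fitted effect of over 75% in size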). In a few lines:
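Intracellular calcium flux, recorded with Fluo-4 in a kinetic plate reader, served as signal; the response to carbachol at EC80 (100 nM final) was taken as maximal over minimal fluorescence after a 10 min compound pre-incubation in rat M1-CHO cells.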

Assay [11] shares this target. Description: qHTS Assay for Antagonists of Acetylcholine Muscarinic M1 Receptor: Measurement of IP-One Response (AID 944; active = well fitted curve in the direction sought with a large enough effect; an effect the other way counts as inactive or inconclusive; also: nearly all actives have a fitted effect of over 75% in size). In a few lines:
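Steps: plate transfected CHO-M1 cells overnight; add test compound, 10 min; add carbachol (200 nM, EC80) in stimulation buffer with LiCl; incubate 30 min; add labelled IP1 tracer and anti-IP1 antibody in lysis buffer; read HTRF after 10 min.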

The target in assay [12] is Pyruvate kinase (Leishmania mexicana) (UniProt Q27686). The assay is described as follows: qHTS Validation Assay for Inhibitors of Leishmania Mexicana Pyruvate Kinase (AID 945; active = well fitted curve in the direction sought with a large enough effect; an effect the other way counts as inactive or inconclusive;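 also: 0% = DMSO only neutral control wells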). Summed up: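 Purified LmPYK (E451W mutant, 0.2 nM) was incubated 1 h at room temperature with 0.5 mM PEP and 0.1 mM ADP in 50 mM imidazole pH 7.2, 50 mM KCl, 7 mM MgCl2; ATP formed was read by PKLight luminescence, normalized to DMSO wells.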
Sequence of Pyruvate kinase (Leishmania mexicana) (Q27686 2-499 E452W): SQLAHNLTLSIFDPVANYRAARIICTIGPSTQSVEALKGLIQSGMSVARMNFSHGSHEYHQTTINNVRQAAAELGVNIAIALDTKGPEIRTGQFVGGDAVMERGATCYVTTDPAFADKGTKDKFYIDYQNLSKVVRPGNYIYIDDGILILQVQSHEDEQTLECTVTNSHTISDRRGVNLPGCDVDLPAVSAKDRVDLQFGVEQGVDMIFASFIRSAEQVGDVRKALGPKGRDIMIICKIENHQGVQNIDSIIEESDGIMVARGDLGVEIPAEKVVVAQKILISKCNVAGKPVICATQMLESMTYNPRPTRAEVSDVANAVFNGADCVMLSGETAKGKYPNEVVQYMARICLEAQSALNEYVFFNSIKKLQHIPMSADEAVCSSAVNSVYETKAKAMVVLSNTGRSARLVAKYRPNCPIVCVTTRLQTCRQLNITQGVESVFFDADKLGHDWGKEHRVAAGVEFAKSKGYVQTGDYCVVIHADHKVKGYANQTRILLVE

In assay [13] the target is Pyruvate kinase PKM (Homo sapiens) (UniProt P14618). Description: qHTS Assay for Activators of Human Muscle Pyruvate Kinase (AID 954; active = well fitted curve in the direction sought with a large enough effect, not every such curve was filed as active;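 also: 0% = uninhibited enzyme and -100% = no enzyme or full thiadiazolimine inhibition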). Summed up: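 Luminescence from a luciferase ATP-detection/stop reagent reported PKM2 activity. Reactions contained 0.1 nM purified human enzyme, 0.5 mM PEP, 0.1 mM ADP and 7 mM MgCl2 at pH 7.2, run 1 h at RT.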
Sequence of Pyruvate kinase PKM (Homo sapiens) (P14618 whole entry, looked up): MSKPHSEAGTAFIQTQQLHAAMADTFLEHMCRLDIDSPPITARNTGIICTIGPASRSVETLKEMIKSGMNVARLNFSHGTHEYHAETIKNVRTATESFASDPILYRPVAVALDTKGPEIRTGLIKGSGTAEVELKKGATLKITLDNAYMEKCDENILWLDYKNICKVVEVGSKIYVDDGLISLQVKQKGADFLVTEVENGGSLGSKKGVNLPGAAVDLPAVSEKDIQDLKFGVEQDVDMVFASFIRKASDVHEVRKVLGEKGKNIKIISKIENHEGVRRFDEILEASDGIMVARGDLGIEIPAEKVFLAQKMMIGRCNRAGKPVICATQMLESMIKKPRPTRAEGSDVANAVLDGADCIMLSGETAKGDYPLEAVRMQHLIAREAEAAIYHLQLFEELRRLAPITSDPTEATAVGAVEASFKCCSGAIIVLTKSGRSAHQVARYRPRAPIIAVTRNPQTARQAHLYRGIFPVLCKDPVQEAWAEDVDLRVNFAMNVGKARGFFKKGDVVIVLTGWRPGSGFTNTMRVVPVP
For assay [14], the target named is Alpha-galactosidase A (Homo sapiens) (UniProt P06280). The assay is described as follows: Counterscreen for Glucocerebrosidase Inhibitors: qHTS Assay for Human alpha-Galactosidase at pH 4.5 (AID 992; active = well fitted curve in the direction sought with a large enough effect; an effect the other way counts as inactive or inconclusive; also: 0% is about no effect). In a few lines: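 Enzyme at 2 nM final was combined with compound (0.7 nM to 77 uM) and 80 uM 4-methylumbelliferyl alpha-D-galactopyranoside in 50 mM citric acid, 0.005% Tween-20, pH 4.5. After 20 min at room temperature, fluorescence was read (Ex 365/Em 440 nm); AC50 came from Hill fits.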
Sequence of Alpha-galactosidase A (Homo sapiens) (P06280 whole entry, looked up): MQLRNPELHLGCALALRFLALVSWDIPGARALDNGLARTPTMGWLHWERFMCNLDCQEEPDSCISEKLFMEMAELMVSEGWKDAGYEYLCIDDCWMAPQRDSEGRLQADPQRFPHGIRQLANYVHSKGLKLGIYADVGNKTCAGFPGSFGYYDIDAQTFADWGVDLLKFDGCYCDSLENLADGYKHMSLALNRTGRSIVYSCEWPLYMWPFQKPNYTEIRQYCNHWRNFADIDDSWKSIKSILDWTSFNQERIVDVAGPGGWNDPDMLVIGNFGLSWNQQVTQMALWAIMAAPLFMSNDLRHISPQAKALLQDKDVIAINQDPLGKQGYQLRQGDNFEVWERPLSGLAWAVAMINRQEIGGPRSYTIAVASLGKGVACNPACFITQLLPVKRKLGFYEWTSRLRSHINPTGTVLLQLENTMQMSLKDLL
For orientation: Counterscreens check selectivity or assay interference.

Assay [15] concerns the target alpha-glucosidase (Oryza sativa, rice) (UniProt Q653V4). Description: Counterscreen for Glucocerebrosidase Inhibitors: qHTS Assay for Rice alpha-Glucosidase at pH 5.0 (AID 997; active = well fitted curve in the direction sought with a large enough effect; an effect the other way counts as inactive or inconclusive;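 also: 0% = full activity with enzyme and -100% = basal without enzyme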). Summed up:
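Rice alpha-glucosidase (4 nM final) with 400 uM 4-methylumbelliferyl-alpha-D-glucopyranoside in citrate buffer pH 5.0, 20 min at room temperature, stopped at pH 10; fluorescence 365/440 nm, compounds 0.7 nM–77 uM, AC50 from Hill fits.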

Assay [16] is described as follows: qHTS Assay for Identification of Small Molecule Antagonists for NFkB Signaling Pathway (AID 895; active = well fitted inhibition curve with a large enough effect in the signal ratio, with a control signal flat, not every such curve was filed as active; the % refers to the signal ratio; also: potency is read from the fitted curve at half-maximal effect). In a few lines: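 Beta-lactamase reporter read-out (460 and 530 nm emission ratio, 405 nm excitation, 2 hrs substrate loading RT) after 5 hr stimulation with 10 pM TNF alpha in compound-treated NFkB-bla ME-180 cells in low-serum medium.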

We go through 14 molecules from PubChem BioAssay (NCATS).

A number with no mark means an inactive call. Results filed as inconclusive are left out. Activity calls are given as the source filed them. Unless noted, calls follow the shape of the dose curve; as a rule, active = well fitted curve in either direction with a large enough effect (not every such curve was filed as active); inconclusive = small, poorly fitted or top-dose-only effect, or another doubt; inactive = flat fitted curve, though single readings scatter. A value given as a limit tells only on which side of the number the result lay.

Sequence of Muscarinic acetylcholine receptor M1 (Rattus norvegicus) (P08482 whole entry, looked up): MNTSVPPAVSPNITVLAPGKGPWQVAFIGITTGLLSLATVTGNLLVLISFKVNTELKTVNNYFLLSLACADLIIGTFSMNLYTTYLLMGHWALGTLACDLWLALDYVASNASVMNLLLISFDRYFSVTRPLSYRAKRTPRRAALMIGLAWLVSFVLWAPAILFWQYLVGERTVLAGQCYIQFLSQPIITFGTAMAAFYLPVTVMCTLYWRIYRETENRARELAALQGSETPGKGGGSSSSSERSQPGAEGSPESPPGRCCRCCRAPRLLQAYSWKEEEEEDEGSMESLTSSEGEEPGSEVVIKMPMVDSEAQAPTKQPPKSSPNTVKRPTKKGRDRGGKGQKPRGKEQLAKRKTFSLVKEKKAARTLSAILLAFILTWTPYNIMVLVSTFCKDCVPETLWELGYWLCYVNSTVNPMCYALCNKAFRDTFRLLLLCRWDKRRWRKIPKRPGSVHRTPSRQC
Sequence of 3',5'-cyclic-AMP phosphodiesterase 4B (Homo sapiens) (Q07343 whole entry, looked up): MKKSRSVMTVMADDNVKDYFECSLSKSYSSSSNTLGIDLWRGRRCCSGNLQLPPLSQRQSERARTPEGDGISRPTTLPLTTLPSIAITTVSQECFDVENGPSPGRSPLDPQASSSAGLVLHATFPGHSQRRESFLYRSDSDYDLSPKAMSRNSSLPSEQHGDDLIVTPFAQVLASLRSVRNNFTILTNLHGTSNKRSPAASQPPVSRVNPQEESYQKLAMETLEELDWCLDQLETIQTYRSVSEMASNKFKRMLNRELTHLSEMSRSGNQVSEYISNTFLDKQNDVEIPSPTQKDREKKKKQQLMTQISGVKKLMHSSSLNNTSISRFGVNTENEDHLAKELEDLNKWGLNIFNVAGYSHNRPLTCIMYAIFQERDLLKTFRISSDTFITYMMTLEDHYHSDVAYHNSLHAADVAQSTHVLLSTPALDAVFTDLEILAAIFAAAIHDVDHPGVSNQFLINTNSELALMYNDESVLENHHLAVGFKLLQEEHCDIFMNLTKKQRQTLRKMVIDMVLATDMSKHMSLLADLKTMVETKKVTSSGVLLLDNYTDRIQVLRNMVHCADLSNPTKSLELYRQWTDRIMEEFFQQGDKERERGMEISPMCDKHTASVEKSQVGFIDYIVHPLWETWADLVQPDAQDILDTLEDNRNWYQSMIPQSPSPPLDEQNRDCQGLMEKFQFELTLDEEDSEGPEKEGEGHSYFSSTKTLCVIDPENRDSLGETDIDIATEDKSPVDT
Sequence of Guanine nucleotide-binding protein G(i) subunit alpha-1 (Homo sapiens) (P63096 whole entry, looked up): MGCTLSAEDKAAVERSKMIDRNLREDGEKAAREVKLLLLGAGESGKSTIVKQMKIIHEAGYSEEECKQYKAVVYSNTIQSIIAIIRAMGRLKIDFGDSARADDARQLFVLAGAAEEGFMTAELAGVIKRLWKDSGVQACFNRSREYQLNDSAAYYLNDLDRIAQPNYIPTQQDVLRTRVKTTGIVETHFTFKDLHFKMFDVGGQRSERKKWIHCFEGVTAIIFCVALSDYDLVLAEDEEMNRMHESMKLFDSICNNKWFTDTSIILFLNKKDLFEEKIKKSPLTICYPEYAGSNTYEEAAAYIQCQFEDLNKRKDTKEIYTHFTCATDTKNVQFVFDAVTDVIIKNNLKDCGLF

As to `O=C(O)C[C@@H]1CCCc2ccccc2[C@H]1O`, the activity change, negative = inhibition is 1.66% [at 38 µM] in assay [1] and 2.27% [at 38 µM] in [2]. Also, in assay [3], the activity, negative = inhibition was -11.9% [at 38 µM]. Besides, the Potency in assay [4] and in assay [5] was over 46 µM each time. The Potency result in assay [6], in [7], in assay [9], in assay [10], in assay [11] and in assay [12] was “inactive” throughout. In addition, the molecule was called inactive in [8], in [13], in [14] and in assay [15].
For the molecule `COc1ccc(/C(O)=C2/C(=O)C(=O)N(CCN3CCOCC3)C2c2cccnc2)cc1OC` (stereo not drawn), the activity change, negative = inhibition in assay [1] is -2.7%; in assay [2] it was 7.11%. The activity, negative = inhibition in assay [3] is 6.33%. For the same molecule, the Potency in assay [4] was over 20.6 µM.
For `CC(C)CCNc1nc2c(cc1C#N)COC(C)(C)C2`, in that order: -23.1%, 4.17%, 4.4% and over 20.6 µM.
Consider `OC[C@@H]1O[C@@H](n2cnc3c(Nc4ccccc4)ncnc32)[C@@H](O)[C@H]1O`, for which the results for the activity change, negative = inhibition in [1] and in assay [2] were 7.84% [at 38 µM] and 0.0847% [at 38 µM], respectively. The activity, negative = inhibition in [3] was -14.3% [at 38 µM]. The Potency is over 46 µM in [4], over 46 µM in [5], 2.24 µM (active) in assay [16] and 3.98 µM (active) in [9]. Moreover, the Potency result in assay [6], in assay [7], in assay [11] and in assay [12] was “inactive” throughout. Further, the molecule was called inactive in [8], in assay [13], in [14] and in [15].
As for `CN1C[C@H](C(=O)N[C@]2(C)O[C@]3(O)[C@H]4CCCN4C(=O)[C@H](Cc4ccccc4)N3C2=O)C[C@H]2c3cccc4[nH]cc(c34)C[C@@H]21`, the activity change, negative = inhibition in assay [1] was 1.56%; in assay [2] it was -6.21%. Further, in assay [3], the activity, negative = inhibition is -7.06%. Besides, the Potency in assay [4] and in [5] was over 20.6 µM in each case. Moreover, the Potency result in assay [6] and in assay [7] was “inactive” each time.
In the case of `Cn1c(=O)c2c(nc(/C=C\c3cccc(Cl)c3)n2C)n(C)c1=O`, the activity change, negative = inhibition was 7.2% [at 38 µM] in [1] and -6.69% [at 38 µM] in assay [2]. For the same molecule, the activity, negative = inhibition in assay [3] was -14.4% [at 38 µM]. In addition, the Potency in [4] and in assay [5] was over 46 µM in each case. The Potency result in assay [6], in [7], in assay [9], in assay [11] and in assay [12] was “inactive” each time. The molecule was classed as inactive in assay [8], in [13], in [14] and in [15].
For the molecule `NCCC[C@@](N)(C(=O)O)C(F)F`, the activity change, negative = inhibition in [1] is 6.84% [at 38 µM]; in assay [2], -7.76% [at 38 µM]. In [3], the activity, negative = inhibition is 2.8% [at 38 µM]. In addition, the Potency in assay [4] and in [5] was over 46 µM each time. Besides, the Potency entry in [6], in assay [7], in assay [9], in assay [11] and in [12] was “inactive” each time. The call in assay [8], in assay [13], in [14] and in [15] was inactive.
`CCC(NC(=O)Nc1ccc(O)cc1)(C(F)(F)F)C(F)(F)F`: the activity change, negative = inhibition in assay [1] is -8.11%; in assay [2] it was 8.99%. Besides, the activity, negative = inhibition in assay [3] is -7.48%. In assay [4], the Potency was over 20.6 µM.
On the same counts, the results for `COCCN(CCOC)C(=O)C12CCC(C)(C(=O)C1)C2(C)C` (stereo not drawn) are 9.52%, 8.02%, 3.59% and over 20.6 µM.
On to `CCc1cc(=O)oc2cc(C)c(CN3CCCC3)c(O)c12`, for which the activity change, negative = inhibition in assay [1] is -8.92%; in [2], -9.64%. Also, in assay [3], the activity, negative = inhibition is -10.7%. Moreover, the Potency in assay [4] is over 20.6 µM.
Regarding `CCCCCC[C@@H]([C@H](C)O)n1cnc2c(N)ncnc21`, the results for the activity change, negative = inhibition in assay [1] and in assay [2] were -20.5% [at 38 µM] and -4.53% [at 38 µM], respectively. In addition, the activity, negative = inhibition in assay [3] is 25.6% [at 38 µM]. Moreover, the Potency in [4] and in assay [5] was over 46 µM each time. Further, the Potency entry in assay [6], in assay [7], in [9], in [10], in assay [11] and in [12] was “inactive” throughout. The outcome in assay [8], in [13], in assay [14] and in [15] was inactive.
Turning to `Cc1cc(C)cc(CC2CC(=O)N(c3cc(C)on3)C2=O)c1` (stereo not drawn), the figures for the activity change, negative = inhibition in assay [1] and in assay [2] were -8.62% and -3.65%, respectively. The activity, negative = inhibition in assay [3] is -12.9%. Also, the Potency in assay [4] was over 20.6 µM.
For `CCCCOC(=O)CSC1=C(C#N)C(c2ccc3c(c2)OCO3)CC(=O)N1` (stereo not drawn), in that order: -13%, 19.6%, -9.97% and over 20.6 µM.
Consider `O=C(O)[C@@H]1CCCN[C@H]1C(=O)O`, for which the results for the activity change, negative = inhibition in assay [1] and in assay [2] were 13% [at 38 µM] and -7.71% [at 38 µM], respectively. In addition, in assay [3], the activity, negative = inhibition is -12.9% [at 38 µM]. In addition, the Potency in assay [4] and in assay [5] was over 46 µM in each case. Besides, the Potency entry in [6], in assay [7], in [16], in assay [9], in [10] and in [12] was “inactive” throughout. The call in [8], in [13], in assay [14] and in assay [15] was inactive.
